# Laboratory results: PubChem BioAssay
# Calls of active or inactive are those of the source.
# Experiments:
# Albumin (Bos taurus) = Albumin (Bos taurus) (UniProt P02769); assay: compounds binding labelled BSA control protein – biochemical, small-molecule microarray, Alexa647 label, 635/667 nm fluorescence, artefact control for SMM control protein annotation, profiling panel (AID 1118); conditions: BSA-A647 binding, fluorescence 635 nm, higher = more signal;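 also: score merges 667 nm emission intensity and signal-to-noise per printed compound spot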
# Albumin (Bos taurus), sequence (P02769 whole entry, looked up): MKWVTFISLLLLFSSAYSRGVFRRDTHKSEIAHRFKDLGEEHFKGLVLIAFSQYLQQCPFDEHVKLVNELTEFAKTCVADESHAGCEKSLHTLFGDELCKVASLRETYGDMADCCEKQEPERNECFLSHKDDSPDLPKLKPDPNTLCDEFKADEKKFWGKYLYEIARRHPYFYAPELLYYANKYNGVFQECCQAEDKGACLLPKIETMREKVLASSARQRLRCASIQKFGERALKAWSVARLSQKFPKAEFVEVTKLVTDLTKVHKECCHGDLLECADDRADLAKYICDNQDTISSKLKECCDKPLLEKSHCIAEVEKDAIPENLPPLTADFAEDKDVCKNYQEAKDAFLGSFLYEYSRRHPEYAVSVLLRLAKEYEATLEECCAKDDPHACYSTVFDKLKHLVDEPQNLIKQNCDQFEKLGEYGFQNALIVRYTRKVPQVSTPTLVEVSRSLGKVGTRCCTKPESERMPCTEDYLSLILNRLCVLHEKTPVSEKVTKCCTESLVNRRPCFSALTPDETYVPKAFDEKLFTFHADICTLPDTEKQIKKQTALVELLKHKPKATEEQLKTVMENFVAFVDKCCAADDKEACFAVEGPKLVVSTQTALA
# [1] = probe aXIP binding to arrayed compounds – biochemical, NeuroSMM set, 635/667 nm fluorescence, primary screen (AID 1119); conditions: small-molecule microarray, higher = more signal, called active from +8 up or from −8 down;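 also: probe is the protein aXip251-270 applied at 1 µg/mL to compound-printed slides; binding of probe to printed compounds measured as 667 nm fluorescence plus signal to noise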
# [2] = probe aNOTCH3 binding on compound microarray – biochemical, small-molecule microarray, 635/667 nm fluorescence, primary screen (AID 1120); conditions: higher = more signal;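 also: probe is a biotin-tagged antibody raised against NOTCH3 rather than NOTCH3 protein; score merges spot fluorescence near 667 nm with spot signal to noise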
# [3] = probe aNOTCH2 binding on compound microarray – biochemical, small-molecule microarray, 635/667 nm fluorescence, primary screen (AID 1121); conditions: higher = more signal;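 also: score merges feature fluorescence read at 667 nm with its signal to noise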
# [4] = biological target: Carbonic anhydrase 2 (Homo sapiens) (UniProt P00918); assay: compounds binding carbonic anhydrase 2 – biochemical, small-molecule microarray, Alexa647-labelled CAII, profiling panel (AID 1122); conditions: CAII-A647 binding fluorescence, higher = more signal
# [5] = COS7 lysate on small-molecule microarray, probe aHis, 635 nm (AID 1123); conditions: COS7 cell lysate, fluorescence, higher = more signal;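 also: z-score combines 667nm fluorescence intensity with signal-to-noise per printed compound spot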
# [6] = probe aLAP1 signal on lysate-treated microarray – cell lysate, small-molecule microarray, COS7 lysate, primary screen (AID 1124); conditions: probe aLAP1, fluorescence, higher = more signal;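 also: lysate comes from COS7 cells expressing LAP1 and is applied at 0.3 µg/mL; score merges spot fluorescence near 667 nm with signal-to-noise over triplicate slides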
# Sam68 (KHDRBS1) = assay: compounds binding KHDRBS1 protein – biochemical, small-molecule microarray, 635 nm fluorescence, primary screen (AID 1125); conditions: higher = more signal;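 also: score merges 667 nm channel intensity with signal to noise over triplicate slides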
# [7] = system: Chordin-like protein 2 (CHRDL2); assay: compounds binding chordin-like 2 – biochemical, small-molecule microarray, 635 nm fluorescence, primary screen (AID 1126); conditions: fluorescence 635 nm, higher = more signal;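 also: printed compound slides probed with Chrdl2 protein at 4 µg/mL for 1 h at 4 C; score merges 667 nm emission intensity with signal to noise over three replicate slides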
# [8] = biological target: Concanavalin-A (Canavalia ensiformis) (UniProt P02866); assay: compounds binding concanavalin A lectin – biochemical, small-molecule microarray, Alexa647 label, 635 nm, artefact control for SMM control protein annotation, primary screen (AID 1127); conditions: ConA-A647 binding fluorescence, higher = more signal;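 also: z combines 667 nm emission intensity with signal-to-noise across three replicate slides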
# Concanavalin-A (Canavalia ensiformis), sequence (P02866 whole entry, looked up): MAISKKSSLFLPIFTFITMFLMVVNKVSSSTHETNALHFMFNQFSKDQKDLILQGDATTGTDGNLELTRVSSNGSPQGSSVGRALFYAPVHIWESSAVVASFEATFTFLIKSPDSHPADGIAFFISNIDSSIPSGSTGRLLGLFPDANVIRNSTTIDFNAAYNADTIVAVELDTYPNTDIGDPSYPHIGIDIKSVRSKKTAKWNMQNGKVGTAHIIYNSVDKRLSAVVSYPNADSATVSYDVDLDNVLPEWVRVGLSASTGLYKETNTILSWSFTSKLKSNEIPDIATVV
# [9] = compounds binding Alexa647 anti-His antibody – biochemical, small-molecule microarray, 635 nm fluorescence, artefact control for SMM control protein annotation, primary screen (AID 1128); conditions: higher = more signal;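 also: score merges feature fluorescence with signal-to-noise for each printed compound spot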
# [10] = system: Human papillomavirus type 1a E7 protein (residues 1-88); assay: HPV1a E7 small-molecule binders, primary screen, biochemical, small-molecule microarray, residues 1-88, 635 nm (AID 1129); conditions: small-molecule microarray binding, fluorescence 635 nm; higher = more signal
# [11] = biological target: Focal adhesion kinase 1 (Homo sapiens) (UniProt Q05397); assay: PTK2 protein binding on printed compound slides – biochemical, small-molecule microarray, 635/667 nm fluorescence, BSA, DTT, primary screen (AID 1130); conditions: 635 nm fluorescence, higher = more signal;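 also: composite of spot emission at 667 nm and signal to noise over triplicate slides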
# Focal adhesion kinase 1 (Homo sapiens), sequence (Q05397 whole entry, looked up): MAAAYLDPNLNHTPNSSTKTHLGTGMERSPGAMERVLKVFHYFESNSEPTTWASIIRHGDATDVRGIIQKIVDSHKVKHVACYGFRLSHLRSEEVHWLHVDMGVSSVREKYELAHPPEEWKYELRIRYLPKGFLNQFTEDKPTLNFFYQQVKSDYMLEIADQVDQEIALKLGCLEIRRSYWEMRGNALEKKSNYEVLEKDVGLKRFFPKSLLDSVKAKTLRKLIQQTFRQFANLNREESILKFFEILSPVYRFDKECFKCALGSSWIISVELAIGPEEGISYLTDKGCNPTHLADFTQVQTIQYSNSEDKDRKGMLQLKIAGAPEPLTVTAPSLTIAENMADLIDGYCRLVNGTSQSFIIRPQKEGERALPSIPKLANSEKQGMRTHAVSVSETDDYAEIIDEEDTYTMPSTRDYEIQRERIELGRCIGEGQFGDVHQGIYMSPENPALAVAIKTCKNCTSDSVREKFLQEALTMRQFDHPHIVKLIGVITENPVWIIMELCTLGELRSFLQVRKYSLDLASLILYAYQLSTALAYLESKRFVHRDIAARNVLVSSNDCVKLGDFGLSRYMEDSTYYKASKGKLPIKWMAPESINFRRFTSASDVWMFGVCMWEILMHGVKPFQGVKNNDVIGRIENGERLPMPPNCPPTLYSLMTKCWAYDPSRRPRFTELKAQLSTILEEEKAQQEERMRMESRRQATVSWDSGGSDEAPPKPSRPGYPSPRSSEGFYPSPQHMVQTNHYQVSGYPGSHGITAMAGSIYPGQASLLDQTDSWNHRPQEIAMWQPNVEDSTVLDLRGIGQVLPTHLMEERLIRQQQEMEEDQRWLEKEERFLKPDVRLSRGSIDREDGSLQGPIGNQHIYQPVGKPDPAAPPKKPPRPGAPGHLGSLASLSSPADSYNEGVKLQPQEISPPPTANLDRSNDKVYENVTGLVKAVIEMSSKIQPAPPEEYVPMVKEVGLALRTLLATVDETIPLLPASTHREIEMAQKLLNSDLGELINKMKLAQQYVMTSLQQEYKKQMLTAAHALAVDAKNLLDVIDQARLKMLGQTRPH
# [12] = system: Fibrinogen (Alexa647-labelled); assay: Alexa647-fibrinogen binding to printed small molecules – biochemical, small-molecule microarray, 635/667 nm fluorescence, artefact control for SMM control-protein annotation, profiling panel (AID 1131); conditions: fibrinogen-A647 binding fluorescence, higher = more signal;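 also: z-score merges 667 nm fluorescence with per-spot signal-to-noise over triplicate slides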
# [13] = biological target: Follistatin (Homo sapiens) (UniProt P19883); assay: FST protein binding to printed compounds – biochemical, small-molecule microarray, 635/667 nm fluorescence, primary screen (AID 1132); conditions: 635 nm fluorescence, higher = more signal
# Follistatin (Homo sapiens), sequence (P19883 whole entry, looked up): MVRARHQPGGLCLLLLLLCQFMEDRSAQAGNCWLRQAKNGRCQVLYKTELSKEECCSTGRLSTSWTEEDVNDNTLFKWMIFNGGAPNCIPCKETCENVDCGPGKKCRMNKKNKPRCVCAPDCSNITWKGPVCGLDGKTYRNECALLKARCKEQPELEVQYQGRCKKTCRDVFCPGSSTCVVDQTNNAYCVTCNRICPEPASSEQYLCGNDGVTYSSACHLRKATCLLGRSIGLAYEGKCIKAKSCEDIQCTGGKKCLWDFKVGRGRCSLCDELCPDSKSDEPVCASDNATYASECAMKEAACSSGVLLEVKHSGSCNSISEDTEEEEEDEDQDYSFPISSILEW
# [14] = biological target: Fibroblast growth factor 2 (Homo sapiens) (UniProt P09038); assay: basic fibroblast growth factor binding to printed compounds – biochemical, small-molecule microarray, 635/667 nm fluorescence, primary screen (AID 1133); conditions: FGF2, fluorescence 635/667, higher = more signal
# Fibroblast growth factor 2 (Homo sapiens), sequence (P09038 whole entry, looked up): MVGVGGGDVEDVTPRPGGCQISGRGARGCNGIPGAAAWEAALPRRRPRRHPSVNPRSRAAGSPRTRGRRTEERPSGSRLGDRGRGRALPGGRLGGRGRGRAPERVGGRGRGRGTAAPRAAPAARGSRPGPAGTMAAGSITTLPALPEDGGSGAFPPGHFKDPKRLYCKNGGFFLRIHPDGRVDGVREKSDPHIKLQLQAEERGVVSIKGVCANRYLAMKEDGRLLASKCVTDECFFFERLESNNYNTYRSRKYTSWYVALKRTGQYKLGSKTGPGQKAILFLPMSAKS
# [15] = JC-1 mitochondrial potential readout, lung cancer cells – cell-based, A549, JC-1 fluorescence, basal, 24 h, 100 nL, profiling panel (AID 1138); conditions: higher = more signal;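 also: A549 lung adenocarcinoma cells under basal conditions with no added stimulus; test concentration not given here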
# Lefty1 = Lefty1 protein binding to printed compounds – biochemical, small-molecule microarray, 635/667 nm fluorescence, primary screen (AID 1139); conditions: fluorescence 635/667, higher = more signal
# [16] = system: wheat germ agglutinin (Triticum aestivum), Alexa647-labelled; assay: Alexa647-WGA lectin binding to printed small molecules – biochemical, small-molecule microarray, 635/667 nm fluorescence, artefact control for SMM control-protein annotation, profiling panel (AID 1140); conditions: WGA-A647 binding, 635 nm fluorescence, higher = more signal;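 also: score merges 667 nm feature emission with signal to noise over triplicate slides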
# [17] = biological target: Luciferin 4-monooxygenase (Photinus pyralis) (UniProt P08659); assay: inhibition of purified Photinus pyralis luciferase – biochemical, luminescence, purified enzyme, 2006 set, primary screen (AID 1141); conditions: purified firefly luciferase, SteadyGlo luminescence, 30 min; higher = more signal, called active from +8 up or from −8 down;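 also: cell-free assay with purified firefly luciferase at 100 ng per well in PBS; test concentration not given here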
# Luciferin 4-monooxygenase (Photinus pyralis), sequence (P08659 whole entry, looked up): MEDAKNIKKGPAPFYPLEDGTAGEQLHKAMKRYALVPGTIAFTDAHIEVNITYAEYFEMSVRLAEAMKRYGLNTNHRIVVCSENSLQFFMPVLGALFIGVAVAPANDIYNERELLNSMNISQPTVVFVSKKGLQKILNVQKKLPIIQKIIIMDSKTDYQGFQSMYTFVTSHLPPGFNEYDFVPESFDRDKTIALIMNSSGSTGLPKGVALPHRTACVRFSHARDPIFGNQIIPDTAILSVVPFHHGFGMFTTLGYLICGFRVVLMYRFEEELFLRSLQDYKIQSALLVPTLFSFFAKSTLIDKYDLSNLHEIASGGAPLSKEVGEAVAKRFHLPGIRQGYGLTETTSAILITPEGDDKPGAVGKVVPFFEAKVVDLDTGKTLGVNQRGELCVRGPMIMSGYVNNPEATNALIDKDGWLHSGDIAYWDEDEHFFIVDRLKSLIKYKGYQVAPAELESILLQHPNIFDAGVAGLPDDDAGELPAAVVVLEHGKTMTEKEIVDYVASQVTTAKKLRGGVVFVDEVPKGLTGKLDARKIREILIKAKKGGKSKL
Structure (SMILES),composite z-score (Albumin (Bos taurus)),composite Z-score [1],composite z-score [2],composite z-score [3],composite z-score [4],composite z-score [5],composite z-score [6],composite z-score (Sam68 (KHDRBS1)),composite z-score [7],composite z-score [8],composite z-score [9],composite z-score [10],composite z-score [11],composite z-score [12],composite z-score [13],composite z-score [14],z-score [15],composite z-score (Lefty1),composite z-score [16],z-score [17]
CCOC(=O)[C@H](CC(C)C)NC(=O)CCC1CC(OC(=O)NCCc2ccc(F)cc2)CC2(CCCC(COC(=O)NCCCN3CCCC3=O)O2)O1 (stereo not given in full),0.353,0.0886 (inactive),-0.179,-0.0839,0.325,0.619,0.16,0.883,0.473,0.0423,0.969,0.635,0.0501,0.958,1.25,0.304,-0.114,0.766,0.205,0.564 (inactive)
COCC#Cc1ccc([C@@H]2N[C@H](C(=O)O)CC[C@H]2C)cc1,-0.202,-0.165 (inactive),-0.0605,-0.144,-0.148,-0.336,-0.384,-0.377,0.305,-0.691,-1.01,0.307,0.547,-0.426,0.273,-0.0471,2.23,0.0859,-0.389,-1.77 (inactive)
CCOC(=O)[C@H](Cc1ccccc1)NC(=O)CCC1CC(OC(=O)NCCc2ccc(F)cc2)CC2(CCCC(COC(=O)NCCC(C)C)O2)O1 (stereo not given in full),0.508,1.05 (inactive),0.0939,-0.114,0.28,1.17,-0.0236,1.31,0.0858,0.831,1.05,1.12,0.156,0.871,0.967,1.02,0.833,0.743,0.381,0.553 (inactive)
COC(=O)[C@H](CCSC)NC(=O)CC=C[C@@H](C)CO,-0.245,-0.131 (inactive),-0.0651,-0.143,0.0952,1.42,-0.226,1.29,1.5,0.483,0.293,0.127,0.0533,-0.922,1.1,1.73,-1.08,1.6,-0.701,-0.08 (inactive)
CCOC(=O)[C@H](CC(C)C)NC(=O)CCC1CC(OC(=O)NCc2ccc3c(c2)OCO3)CC2(CCCC(COC(=O)NCCc3ccccc3OC)O2)O1 (stereo not given in full),0.31,1.05 (inactive),-0.0328,-0.0633,0.127,0.754,0.0278,1.29,0.663,1.05,0.746,1.13,0.283,0.669,0.826,1.15,-0.717,0.787,0.196,0.867 (inactive)
CO[C@H]1COC(=O)CCC[C@H](C)[C@@H](OC)COC(=O)CC=C[C@@H]1C,-0.553,0.168 (inactive),-0.136,-0.0766,-0.298,-0.378,-0.0711,0.113,0.896,-0.427,1.36,-0.117,-0.246,-0.0891,0.393,0.638,-0.86,0.562,-0.181,0.949 (inactive)
CC(CCN1CCCc2nc(C)c(C)cc21)=NO[C@H](C)c1cn([C@H](CO)Cc2ccccc2)nn1,0.177,0.271 (inactive),0.159,-0.112,0.236,0.497,0.0249,1.28,0.618,-0.113,0.906,0.474,0.402,0.166,0.564,0.559,-0.776,0.931,0.108,0.0837 (inactive)
CC(=O)OC[C@H]1O[C@@H](ON=C(C)CCN2CCCCc3nc(C)c(C)cc32)[C@H](OC(C)=O)[C@@H](OC(C)=O)[C@@H]1OC(C)=O,0.536,-0.288 (inactive),0.0282,-0.115,0.163,0.773,-0.0796,1.29,1.27,0.289,0.914,0.329,-0.0665,0.736,0.89,1.14,-0.66,1.17,0.162,0.949 (inactive)
CC(C)[C@H](NC(=O)OC(C)(C)C)[C@@H](O)CC(=O)C(C)(C)C,-0.269,-0.382 (inactive),-0.178,-0.152,-0.163,0.163,-0.0769,-0.0938,0.591,0.188,-0.007,-0.195,-0.402,0.0622,0.359,0.516,0.109,0.627,-0.0466,0.0879 (inactive)
CC#CCOCCC=C1c2ccccc2[C@@H](OC)[C@@H]1C,0.556,0.549 (inactive),-0.128,-0.101,0.336,-0.336,-0.0059,0.151,0.337,-0.515,1.79,-0.0931,-0.0029,0.329,0.331,0.412,-0.198,1.24,0.725,-0.693 (inactive)
CO[C@@H](C1CCCCC1)[C@@H](C)[C@H](OCc1cccc(Br)c1)[C@@H](C)CO,-0.0658,-0.188 (inactive),-0.207,-0.209,-0.17,-0.111,-0.0972,-0.0221,0.908,-0.153,-0.833,-0.0434,-0.299,-0.106,0.265,0.286,-0.72,0.407,-0.181,0.158 (inactive)
CC(C)(C)N1C(=O)[C@H]2[C@H]3[C@H](O)[C@H](O)CC(=NNC(=O)OCc4ccccc4)[C@@H]3CC[C@H]2C1=O,0.303,-0.151 (inactive),0.073,-0.0515,0.0243,0.728,0.3,0.692,0.397,0.87,0.0938,0.486,0.32,0.459,0.258,0.704,-0.202,0.34,0.433,-0.728 (inactive)
CC(CCN1CCc2nc(-c3ccccc3)c(-c3ccccc3)cc2C1)=NOC(C)CN1CCCc2nc(C)c(C)cc21 (stereo not given),0.682,0.944 (inactive),0.233,-0.0278,0.369,1.09,0.506,1.29,0.219,1.08,-0.929,1.15,0.382,0.96,0.94,0.541,3.46,0.659,0.379,0.397 (inactive)
COC(=O)[C@H](C)NC(=O)CCC1CC(OC(=O)NCc2ccc3c(c2)OCO3)CC2(CCCC(COC(=O)NCCCN3CCCC3=O)O2)O1 (stereo not given in full),0.328,0.3 (inactive),0.186,-0.293,0.167,0.639,0.261,1.26,0.826,0.872,0.23,1.03,0.174,0.861,0.602,1.42,-0.224,0.777,0.364,0.906 (inactive)
COC(=O)[C@H](C)NC(=O)CCC1CC(OC(=O)NCc2cccc3ccccc23)CC2(CCCC(COC(=O)NCCC(C)C)O2)O1 (stereo not given in full),0.168,0.559 (inactive),-0.095,-0.124,0.24,1.01,0.127,0.997,0.229,-0.087,0.164,1.18,0.287,-1.15,0.295,0.803,0.95,0.36,0.268,0.652 (inactive)
CC(C)=CCCC(C)=CCON=C1C[C@@H](O)[C@@H](O)[C@@H]2[C@@H]3C(=O)N(C4CCCCC4)C(=O)[C@@H]3CC[C@H]12,-0.207,1.59 (inactive),-0.0784,-0.164,0.106,0.0252,0.514,1.07,1.07,0.48,0.857,0.573,1.12,0.573,1.06,1.25,0.292,1.48,-0.0924,-0.0223 (inactive)
COC(=O)[C@H](C)NC(=O)CCC1CC(OC(=O)NCc2ccc3c(c2)OCO3)CC2(CCCC(COC(=O)NCc3ccccc3)O2)O1 (stereo not given in full),-0.372,0.264 (inactive),-0.0072,-0.156,0.192,0.849,-0.0296,1.26,0.133,0.829,0.554,0.938,-0.0996,0.332,0.653,0.718,1.05,0.827,0.0082,0.464 (inactive)
